# Measured values taken from PubChem BioAssay (NCATS).
# Records with an inconclusive call do not appear. A call without a number means that no potency is given here. Active and inactive are the calls of the source. The call rests on the fitted dose curve; in most records, active means well fitted curve in the direction sought with a large enough effect; inconclusive means small, poorly fitted or top-dose-only effect, or another doubt; inactive means no such curve, though single readings can be large; an effect the other way counts as inactive or inconclusive.
# Target: Glutaminase kidney isoform, mitochondrial (Homo sapiens) (UniProt O94925)
# Test: qHTS for Inhibitors of Glutaminase (GLS): LOPAC Validation (AID 624146); further: nearly all actives have a fitted effect of over 60% in size; further: potency means the concentration at half of the fitted maximal effect
# Settings: glutaminase enzyme activity inhibition; series mostly up to 46.1 µM
# Method in brief: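 hKGA in 45 mM KH2PO4 pH 8.2, 0.02% Tween-20 with pin-transferred compounds; 1 mM L-glutamine (stock) plus glutamate oxidase/HRP/Amplex Red coupling added. Fluorescence read initially and after 30 min at RT.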
# Glutaminase kidney isoform, mitochondrial (Homo sapiens), sequence (O94925 whole entry, looked up, canonical isoform): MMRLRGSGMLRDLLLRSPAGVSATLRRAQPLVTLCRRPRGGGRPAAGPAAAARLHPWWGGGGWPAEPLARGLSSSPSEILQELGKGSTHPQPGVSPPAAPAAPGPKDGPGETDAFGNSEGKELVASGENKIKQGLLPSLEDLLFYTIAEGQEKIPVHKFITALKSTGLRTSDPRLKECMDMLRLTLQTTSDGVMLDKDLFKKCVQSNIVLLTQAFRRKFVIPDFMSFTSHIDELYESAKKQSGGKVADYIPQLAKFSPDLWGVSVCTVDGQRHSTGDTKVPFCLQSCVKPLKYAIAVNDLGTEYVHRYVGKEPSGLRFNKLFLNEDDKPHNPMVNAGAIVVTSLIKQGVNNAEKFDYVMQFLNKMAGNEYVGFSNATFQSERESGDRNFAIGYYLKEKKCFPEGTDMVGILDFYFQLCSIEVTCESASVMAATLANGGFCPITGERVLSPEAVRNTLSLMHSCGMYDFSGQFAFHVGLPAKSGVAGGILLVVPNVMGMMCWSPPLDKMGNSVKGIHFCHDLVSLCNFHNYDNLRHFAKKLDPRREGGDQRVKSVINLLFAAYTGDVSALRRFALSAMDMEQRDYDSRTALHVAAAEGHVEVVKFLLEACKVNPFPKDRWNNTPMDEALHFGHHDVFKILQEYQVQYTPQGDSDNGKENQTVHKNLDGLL
row,SMILES,Potency
1,N.N.N.N.N.N.N.N.N.N.N.N.N.N.O.O.[Ru+4].[Ru+5].[Ru+5],inactive
2,Ic1ccc(N2CCN(Cc3c[nH]c4ncccc34)CC2)cc1,inactive
3,CCCCC/C=C\CC(O)/C=C/c1cccc(CC(O)CCCCO)n1 (stereo unspecified),inactive
4,Nc1nc(Nc2ccccc2)nc2c1ncn2[C@@H]1O[C@H](CO)[C@@H](O)[C@H]1O,inactive
5,OCC1O[C@H]([S-])[C@H](O)[C@@H](O)[C@@H]1O.[Au+] (stereo partly specified),inactive
6,Fc1cccc(/C=N/N=C/c2cccc(F)c2)c1,inactive
7,c1cnc2c(c1)ccc1cccnc12,inactive
8,Oc1ccccc1O,2000 nM (active)
9,CNC(=O)[C@H]1O[C@@H](n2cnc3c(NCc4cccc(I)c4)ncnc32)[C@H](O)[C@@H]1O,inactive
10,OC[C@H]1O[C@@H](n2cnc3c(NC4CCCC4)ncnc32)[C@H](O)[C@@H]1O,inactive
11,NC[C@@H]1O[C@H](C23CC4CC(CC(C4)C2)C3)Cc2c1ccc(O)c2O,inactive
12,COc1cccc(C(=O)NCCN2CCN(c3ccc(Cl)cc3)CC2)c1,inactive
13,Nc1ncnc2c1ncn2[C@@H]1O[C@H](COP(=O)(O)OP(=O)(O)OP(=O)(O)OP(=O)(O)OC[C@@H]2O[C@H](n3cnc4c(N)ncnc43)[C@@H](O)[C@H]2O)[C@@H](O)[C@H]1O,inactive
14,Brc1c(Br)c(Br)c2n[nH]nc2c1Br,inactive
15,CNc1ncnc2c1ncn2[C@@H]1O[C@H](CO)[C@@H](O)[C@H]1O,inactive
16,NO,inactive
17,O=C(c1ccc(Cl)cc1)N1CCN(c2ccc([N+](=O)[O-])c3ncccc23)CC1,inactive

# System: not listed separately
# Test: qHTS of Trypanosoma Brucei Inhibitors: LOPAC Validation (AID 624147)
# Settings: purified enzyme assay, luminescence, 45 min; series mostly up to 57.5 µM
# Method in brief: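 TbPYK + substrate in 50 mM TEA pH 7.2, 100 mM KCl, 10 mM MgCl2, 0.05% BSA, 0.01% Tween-20; cpd pinned; ADP 130 uM final; 45 min RT; Kinase-Glo Plus 10 min; luminescence endpoint.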
row,SMILES,Potency
1,C=C[C@H]1CN2CC[C@@H]1C[C@@H]2[C@@H](O)c1ccnc2ccc(OC)cc12,inactive
2,O=C1/C(=C/c2ccsc2)CC/C1=C\c1cccs1,inactive
3,Nc1nc(Nc2ccccc2)nc2c1ncn2[C@@H]1O[C@H](CO)[C@@H](O)[C@H]1O,inactive
4,c1cnc2c(c1)ccc1cccnc12,inactive
5,Oc1ccccc1O,inactive
6,CNC(=O)[C@H]1O[C@@H](n2cnc3c(NCc4cccc(I)c4)ncnc32)[C@H](O)[C@@H]1O,inactive
7,COc1cccc(C(=O)NCCN2CCN(c3ccc(Cl)cc3)CC2)c1,inactive
8,Nc1ncnc2c1ncn2[C@@H]1O[C@H](COP(=O)(O)OP(=O)(O)OP(=O)(O)OP(=O)(O)OC[C@@H]2O[C@H](n3cnc4c(N)ncnc43)[C@@H](O)[C@H]2O)[C@@H](O)[C@H]1O,inactive

# Target: Glucagon-like peptide 1 receptor (Homo sapiens) (UniProt P43220)
# Test: qHTS of GLP-1 Receptor Agonists: LOPAC Validation (AID 624148);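 further: luminescence from a luciferase reporter switched on by cAMP; higher luminescence signal means agonism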
# Settings: GLP-1R agonist cell assay; series mostly up to 46.1 µM
# Method in brief: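 Agonism scored as increased luciferase luminescence driven by cAMP in HEK293 clones carrying GLP-1R. Cells settled 12 hours, received compound for 4-6 hr at 37 deg C, 5% CO2, and were read after 12 min detection reagent at RT.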
# Glucagon-like peptide 1 receptor (Homo sapiens), sequence (P43220 whole entry, looked up): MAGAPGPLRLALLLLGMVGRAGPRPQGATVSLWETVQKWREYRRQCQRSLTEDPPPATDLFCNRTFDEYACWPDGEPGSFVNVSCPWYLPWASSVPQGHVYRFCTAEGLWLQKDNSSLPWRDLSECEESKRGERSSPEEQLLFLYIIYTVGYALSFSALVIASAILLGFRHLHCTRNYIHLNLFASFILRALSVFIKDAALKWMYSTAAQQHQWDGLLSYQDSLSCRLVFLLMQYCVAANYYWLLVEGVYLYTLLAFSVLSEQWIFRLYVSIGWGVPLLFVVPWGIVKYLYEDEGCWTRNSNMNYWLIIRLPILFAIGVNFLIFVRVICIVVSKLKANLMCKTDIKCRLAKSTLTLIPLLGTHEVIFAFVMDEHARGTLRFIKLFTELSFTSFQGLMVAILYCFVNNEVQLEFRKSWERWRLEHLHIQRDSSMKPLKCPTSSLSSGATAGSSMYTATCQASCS
row,SMILES,outcome
1,OCC1O[C@H](O)C(Cl)C(O)C1O (stereo partly specified),inactive
2,O=C(O)c1cc(=O)c2ccccc2[nH]1,inactive
3,O=C1C(SCCO)=C(SCCO)C(=O)c2ccccc21,inactive
4,CN1CCc2cccc3c2C1Cc1ccc(O)c(O)c1-3 (stereo unspecified),inactive
5,Cc1ccc(S(=O)(=O)/C=C/C#N)cc1,inactive
6,CO/N=C(\C(=O)N[C@@H]1C(=O)N2C(C(=O)O)=C(COC(C)=O)CS[C@H]12)c1csc(N)n1,inactive
7,CC(C)(C)c1ccc(S(=O)(=O)/C=C/C#N)cc1,inactive
8,O=C(O)CNC(=O)C(CS)Cc1ccccc1 (stereo unspecified),inactive
9,c1ccc(-c2ccccn2)nc1,inactive
10,CC(COc1ccc(/C=C/c2ccccc2)cc1)[N+](C)(C)C (stereo unspecified),inactive
11,CC(C)NCC(O)COc1cccc2ccccc12 (stereo unspecified),inactive
12,O=C1/C(=C/c2ccsc2)CC/C1=C\c1cccs1,inactive
13,O=C(CCCCCN1CCN(c2ccccc2-c2ccccc2)CC1)NC1CCCc2ccccc21 (stereo unspecified),inactive
14,O=c1[nH]c2cc(C(F)(F)F)ccc2n1-c1cc(C(F)(F)F)ccc1O,inactive
15,Nc1nc(SCc2ccc([N+](=O)[O-])cc2)c2ncn([C@@H]3O[C@H](CO)[C@@H](O)[C@H]3O)c2n1,inactive
16,Oc1cc2c(cc1O)CN(C(=S)NCCc1ccc(Cl)cc1)CCC2,inactive

row,SMILES,outcome
1,NC(=O)C(=O)O,inactive
2,COC(=O)c1c(C)[nH]c(C)c1C(=O)c1ccccc1Cc1ccccc1,inactive
3,N.N.N.N.N.N.N.N.N.N.N.N.N.N.O.O.[Ru+4].[Ru+5].[Ru+5],inactive
4,Ic1ccc(N2CCN(Cc3c[nH]c4ncccc34)CC2)cc1,inactive
5,CCCCC/C=C\CC(O)/C=C/c1cccc(CC(O)CCCCO)n1 (stereo unspecified),inactive
6,OCC1O[C@H]([S-])[C@H](O)[C@@H](O)[C@@H]1O.[Au+] (stereo partly specified),inactive
7,Fc1cccc(/C=N/N=C/c2cccc(F)c2)c1,inactive
8,c1cnc2c(c1)ccc1cccnc12,inactive
9,Oc1ccccc1O,inactive
10,OC[C@H]1O[C@@H](n2cnc3c(NC4CCCC4)ncnc32)[C@H](O)[C@@H]1O,inactive
11,NC[C@@H]1O[C@H](C23CC4CC(CC(C4)C2)C3)Cc2c1ccc(O)c2O,inactive
12,Brc1c(Br)c(Br)c2n[nH]nc2c1Br,inactive
13,CNc1ncnc2c1ncn2[C@@H]1O[C@H](CO)[C@@H](O)[C@H]1O,inactive
14,NO,inactive
15,O=C(c1ccc(Cl)cc1)N1CCN(c2ccc([N+](=O)[O-])c3ncccc23)CC1,inactive
